Compound activity (PubChem BioAssay)
Cruzain inh noDet: qHTS Assay for Promiscuous and Specific Inhibitors of Cruzain (without detergent). purified cruzain, Z-FR-AMC fluorescence, no detergent. Cruzipain (Trypanosoma cruzi), P25779. Potency, µM, without a hit: max response, negative = inhibition, most hits filed as inhibitors. 200,000 compounds, 2.3% hits;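 further: plate controls were enzyme without inhibitor for no effect and buffer without enzyme for full effect; nearly all actives have a fitted effect of over 40% in size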
Target sequence (P25779 123-467 limits assumed): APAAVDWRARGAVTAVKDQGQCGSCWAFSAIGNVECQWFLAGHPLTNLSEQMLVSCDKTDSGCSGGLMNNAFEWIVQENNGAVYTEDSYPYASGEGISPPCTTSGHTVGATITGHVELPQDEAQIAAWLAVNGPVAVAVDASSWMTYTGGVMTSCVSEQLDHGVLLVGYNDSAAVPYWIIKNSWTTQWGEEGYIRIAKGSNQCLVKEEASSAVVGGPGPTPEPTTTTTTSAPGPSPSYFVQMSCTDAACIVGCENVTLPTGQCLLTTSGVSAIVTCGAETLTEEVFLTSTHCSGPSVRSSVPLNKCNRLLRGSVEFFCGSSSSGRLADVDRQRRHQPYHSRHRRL
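Detergent-free condition (0.00005% Triton X-100) in acetate buffer pH 5.5 with DTT. 1.5 nM enzyme and compound were pre-mixed 15 min, then 2 uM Z-FR-AMC substrate added; reaction progress from fluorescence change between first and third reads (60 s).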
Cruzain inh Det: qHTS Assay for Promiscuous and Specific Inhibitors of Cruzain (with detergent); purified cruzain, Z-FR-AMC fluorescence, 0.01% Triton; Potency, µM, for inactives: max response, negative = inhibition, hits mostly inhibitors; 200,000 compounds, 0.43% hits;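 further: plate controls were neutral wells for no effect and buffer without enzyme for full effect; nearly all actives have a fitted effect of over 40% in size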
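In this qHTS format, compounds are incubated with 1.5 nM cruzain for 15 min at room temperature before 2 uM Z-FR-AMC is added. Release of AMC is followed at 360/450 nm, and progress is taken as the 60 s fluorescence difference.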
Active calls of the source: *. Rows were chosen to be rich in hits. Some 2.6% of all compounds tested hit in one or more screens of this group. The call rests on the fitted dose curve; in most records, active means well fitted curve in the direction sought with a large enough effect; inconclusive means small, poorly fitted or top-dose-only effect, or another doubt; inactive means no such curve, though single readings can be large; an effect the other way counts as inactive or inconclusive. Potency means the concentration at half of the fitted maximal effect.

CCOC(=O)c1c(C)[nH]c(C(=O)COC(=O)CNC(=O)c2ccccc2Cl)c1C was read as Cruzain inh noDet 13µM* and Cruzain inh Det 11µM*.
O=C(NCCc1ccccc1)c1ccc([N+](=O)[O-])cc1 was read as Cruzain inh noDet 0% and Cruzain inh Det 3%.
For COc1ccc(-c2nn(-c3ccccc3)cc2/C=N/NC(=O)c2cccc(S(=O)(=O)Nc3ccccc3OC)c2)cc1 the results were Cruzain inh noDet 10µM* and Cruzain inh Det -7%.
`Cc1nc(NC(=O)c2ccccc2)sc1-c1csc(NCc2ccco2)n1` gave Cruzain inh noDet 16µM* and Cruzain inh Det 5%.
Cn1nnnc1SCCNCc1ccc(OCc2ccc(Cl)cc2)cc1 was read as Cruzain inh noDet -1% and Cruzain inh Det -3%.
For CC(=O)NCCNc1ncnc2ccc(-c3c(C)noc3C)cc12 the results were Cruzain inh noDet 1% and Cruzain inh Det -2%.
O=C(CSc1nnc(-c2cccs2)n1-c1cccc(Cl)c1)c1cccc2c1OCCO2 was read as Cruzain inh noDet 25µM* and Cruzain inh Det 2%.
For COc1ccc(NC(=S)NC2CCCCCC2)c(OC)c1 the results were Cruzain inh noDet 14% and Cruzain inh Det -2%.
O=C(CSc1nccn1Cc1ccc(F)cc1)NCc1ccco1 was read as Cruzain inh noDet 5% and Cruzain inh Det -1%.
`Cc1cccc(OCCOc2ccc(/C=N/NC(=O)Cc3nnc(N)s3)cc2)c1` gave Cruzain inh noDet 5µM* and Cruzain inh Det 3%.
Cc1c(C(=O)Nc2cccc(C#N)c2)sc2nc3n(c(=O)c12)CCCCC3 was read as Cruzain inh noDet -9% and Cruzain inh Det -4%.
`N#CC1=C(N)n2c(s/c(=C\c3cccs3)c2=O)=C(C#N)C1c1cccs1` (stereo not drawn) gave Cruzain inh noDet 25µM* and Cruzain inh Det -24%.
For Cc1cccc(NC(=O)Nc2nnc(N(C)Cc3ccccc3)s2)c1 the results were Cruzain inh noDet 5% and Cruzain inh Det -8%.
`COCCn1c(=O)cnc2cnc(Nc3cccc(OC)c3)nc21` gave Cruzain inh noDet -8% and Cruzain inh Det 0%.
`Oc1ccc2ccccc2c1/C=N/Nc1nnc(-c2ncc[nH]2)c2ccccc12` gave Cruzain inh noDet 25µM* and Cruzain inh Det -14%.
Screening O=[N+]([O-])c1ccccc1C1Nc2cccc3cccc(c23)N1 returned Cruzain inh noDet inconclusive and Cruzain inh Det -3%.
O=c1cc(CSc2nnnn2-c2ccccc2)nc2nc[nH]n12 was read as Cruzain inh noDet -3% and Cruzain inh Det 1%.
Cc1ccc(/C=C(\C#N)C(=O)Nc2ccc(Br)cc2)o1 was read as Cruzain inh noDet -13% and Cruzain inh Det 0%.
For O=C(COC(=O)c1c2c(nc3ccccc13)CCCC2)Nc1ccc2c(c1)OCO2 the results were Cruzain inh noDet 25µM* and Cruzain inh Det -6%.
Screening CCOC(=O)c1cc(-c2ccccc2)n(CCCC(=O)Nc2cccc(Cl)c2C)c1C returned Cruzain inh noDet 14% and Cruzain inh Det -2%.
Screening COC(=O)c1ccc2c(c1)c(C#Cc1ccccc1)c(-c1ccccc1)n2C returned Cruzain inh noDet 18µM* and Cruzain inh Det -3%.
Screening CC1(C)CCC(C)(C)c2cc(C(=O)Nc3ccc(C(=O)O)cc3)ccc21 returned Cruzain inh noDet -10% and Cruzain inh Det 2%.
Screening CCCCCc1c2c(cc(O)c1C(=O)O)OC(=O)c1c(cc(OC)cc1C(=O)CCCC)O2 returned Cruzain inh noDet 29% and Cruzain inh Det -20%.
Screening Cc1ccc2sc(NC(=O)c3ccc(N4C(=O)CCC4=O)cc3)nc2c1C returned Cruzain inh noDet inconclusive and Cruzain inh Det 2%.
CC(C)Oc1ccc(CNC(=O)c2ccc3c(c2)nc2n3CCCCC2)cc1 was read as Cruzain inh noDet 18% and Cruzain inh Det -5%.
COc1cccc(-c2nc(-c3ccc4c(c3)-c3ccccc3S4(=O)=O)c(-c3ccccc3)[nH]2)c1OC was read as Cruzain inh noDet 13µM* and Cruzain inh Det -10%.
For Nc1cccc(Cl)c1 the results were Cruzain inh noDet 5% and Cruzain inh Det 0%.
Screening CN(C)S(=O)(=O)c1cccc(-c2nn(-c3ccccc3)cc2/C=C(\C#N)c2nc3ccccc3[nH]2)c1 returned Cruzain inh noDet inconclusive and Cruzain inh Det -3%.
Screening Cc1ccc(/C=C/C(=O)c2nc3ccccc3[nH]2)cc1 returned Cruzain inh noDet -8% and Cruzain inh Det 3%.
